Screening results from PubChem.
Only some compounds are listed: those with a hit (about 8.8% of all), similar ones and a draw of the others.
HT1080NT lethal – kills 2HG-producing HT-1080-NT fibrosarcoma cells | Potency, µM (doses to about 46.1 µM), hits mostly cytotoxic | 1.6% of 360,000 active | HT-1080-NT fibrosarcoma viability, CellTiter-Glo ATP luminescence, 48 h;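 also: NT is the 2HG producing partner of a matched IDH1 knockdown line; nearly all actives have a fitted effect of over 55% in size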
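Viability of the 2HG-overproducing fibrosarcoma line after 48 hours of compound exposure at 37 degrees C was determined by luminescence with CellTiter-Glo, and concentration-effect curves were then fitted and categorized.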
IL-1B inflam inh – blocks inflammasome-driven IL-1 beta release | activity change, % at 57.5 µM | 4.7% of 360,000 active | THP-1 LPS/ATP IL-1B secretion, AlphaLISA, 16 h; stronger effect = lower value; in the data active = activity change below about -50%; inconclusive = mostly about -30% to -49%
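Secreted IL-1B measured by AlphaLISA bead assay after 16 h compound exposure of THP-1 cells; compounds (final up to 57.5 uM) added 1 h before LPS (250 ng/mL) and ATP (1.25 mM) stimulation; lower signal means less secretion.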
KB-V1 cytotox – KB-V1 MDR subline cytotoxicity; AID 1347076; 3.4% of 400,000 active; KB-V1 MDR cells viability, CellTiter-Glo, 72 h; Potency, µM (titrated, usually from 46.1 µM), usual class: cytotoxic; also: nearly all actives have a fitted effect of over 60% in size
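KB-V1 MDR subline cells in DMEM (phenol-red free, 10% FBS) exposed to compounds in qHTS concentration series for 72 h at 37 degrees C. Viability read by CellTiter-Glo luminescence; concentration-effect curves fitted after normalization and correction.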
KB-3-1 tox – kills parental KB-3-1 adenocarcinoma cells; AID 1347075; KB-3-1 viability, CellTiter-Glo ATP luminescence, 72 h; Potency, µM (titrated, usually from 46.1 µM), most hits filed as cytotoxic; 1.4% of 400,000 active; also: nearly all actives have a fitted effect of over 60% in size
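Parental KB-3-1 viability, qHTS format: 72 h compound exposure, 37 °C; CellTiter-Glo; media-only wells and DMSO plates as controls; concentration-effect fits on corrected data.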
HT1080 IDH1KD tx – kills HT-1080 cells with IDH1 knockdown | HT-1080 IDH1 knockdown viability, ATP luminescence, 48 h | Potency, µM (highest dose often 46.1 µM), most hits filed as cytotoxic | 2% of 360,000 active
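IDH1KD HT-1080 cells, 750/well, RPMI + 5% FBS; compound pinned after 2 h settling; 48 h, 37 °C; CellTiter-Glo luminescence; % activity normalised to DMSO and no-cell wells; curves fitted, classed by r2 and efficacy.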
Of the large screens only hits and unclear results are named; the others gave an inactive call. Unless noted, calls follow the shape of the dose curve; as a rule, active = well fitted curve in the direction sought with a large enough effect; inconclusive = small, poorly fitted or top-dose-only effect, or another doubt; inactive = no such curve, though single readings can be large; an effect the other way counts as inactive or inconclusive.

COc1cccc(-c2cc(NC(C)=O)c3ncc(-c4ccc(OC)c(OC)c4)n3c2)c1	IL-1B inflam inh -81
c1ccc(CN(Cc2ccccc2)C(c2ccnc3ccccc23)c2nnnn2-c2ccc3c(c2)OCCO3)cc1 (stereo not drawn)	KB-V1 cytotox 18.4µM, KB-3-1 tox inconclusive
O=C1c2cccc3c(N4CCCCC4)ccc(c23)C(=O)N1c1cccc(O)c1	IL-1B inflam inh -68, KB-V1 cytotox inconclusive, KB-3-1 tox inconclusive, HT1080 IDH1KD tx inconclusive
Cn1cnnc1SC1c2cccc3cccc(c23)C1NS(=O)(=O)c1ccc(Cl)cc1 (stereo not drawn)	KB-V1 cytotox 12µM
CCCCn1c(N)c(N(CC(C)C)C(=O)CSCc2ccc(Cl)c(Cl)c2)c(=O)[nH]c1=O	IL-1B inflam inh -56
COc1cccc(/C=N/NC(=O)c2cc(-c3cccn3C)n[nH]2)c1	IL-1B inflam inh -53, KB-V1 cytotox inconclusive, KB-3-1 tox inconclusive
Cc1ccc2nc(N=C(N)N)nc(C)c2c1	HT1080NT lethal inconclusive, HT1080 IDH1KD tx inconclusive
O=C(NNS(=O)(=O)c1ccc(F)cc1F)c1csc(-c2cccnc2)n1	none
COc1cccc(-c2cc(NC=O)c3ncc(-c4ccc(OC)c(OC)c4)n3c2)c1	HT1080NT lethal 2.9µM, KB-V1 cytotox 15µM, KB-3-1 tox 13µM, HT1080 IDH1KD tx 6.5µM
COC(=O)N1C(=O)[C@@](Cc2ccccc2)(c2ccccc2)N1C(=O)OC	IL-1B inflam inh -95
Cc1ccc(OCC(=O)OCc2cc(=O)n3nc(-c4cccs4)sc3n2)cc1C	none (no result: HT1080NT lethal, IL-1B inflam inh, HT1080 IDH1KD tx)
O=C(c1[nH]c(C(F)(F)F)nc1-c1ccccc1)N1CCN(c2cccc(C(F)(F)F)n2)CC1	HT1080NT lethal 1.3µM, KB-V1 cytotox inconclusive, KB-3-1 tox 5.2µM, HT1080 IDH1KD tx 1.8µM
CC(C)(C)c1nnc(NC(=O)Cc2ccccc2[N+](=O)[O-])s1	KB-V1 cytotox inconclusive, KB-3-1 tox inconclusive
O=C(Nc1ccccc1F)c1ccc([N+](=O)[O-])s1	HT1080NT lethal inconclusive, IL-1B inflam inh -68, KB-V1 cytotox inconclusive, KB-3-1 tox inconclusive, HT1080 IDH1KD tx inconclusive
COc1ccccc1OCC(=O)NCC1CCCCC1	KB-V1 cytotox 21µM
CN1CCN(c2nc(-c3cccs3)nc3ccccc23)CC1	HT1080NT lethal inconclusive, IL-1B inflam inh -59
COc1cccc(C(NC(C)=O)c2nc(-c3csc4ccccc34)cs2)c1 (stereo not drawn)	none
O=C(/C=C/c1ccco1)N1CCN(c2ncccn2)CC1	none
CN1CCN(c2ccccc2NC(=O)c2ccc(Br)o2)CC1	IL-1B inflam inh -52
COC(=O)Cc1c[nH]c2cccc(OCC(O)CN(Cc3ccc([N+](=O)[O-])cc3)C(C)(C)C)c12 (stereo not drawn)	KB-V1 cytotox 5.8µM
CC1(C)Cc2nc3sc4c(=O)n(CC(=O)NCc5ccccc5)cnc4c3cc2CO1	HT1080NT lethal 8.9µM, KB-V1 cytotox 3.7µM, KB-3-1 tox 2.6µM, HT1080 IDH1KD tx 3.5µM
COCc1cc(C)n(CC(=O)Nc2ccc3c(c2)OCO3)c(=O)c1C#N	KB-V1 cytotox inconclusive
CCOc1ccc(S(=O)(=O)N(CC)CC)cc1NC(=O)CSCc1c(C)noc1C	KB-V1 cytotox 7.3µM
O=C(c1ccc(CS(=O)Cc2ccc(Cl)cc2)o1)N1CCN(c2ccccn2)CC1 (stereo not drawn)	IL-1B inflam inh -62, KB-V1 cytotox inconclusive
Cc1ccc(CNC(=O)c2oc3ccc(S(=O)(=O)N4CCC(C)CC4)cc3c2C)cc1	none (no result: HT1080NT lethal, IL-1B inflam inh, HT1080 IDH1KD tx)
Cc1ccc(CNCC(O)(c2ccc(F)cc2)c2ccc(F)cc2)cc1	none
C#CCn1c(=NC(=O)c2cc(Cl)sc2Cl)sc2cc(S(N)(=O)=O)ccc21	KB-V1 cytotox inconclusive
CC(OC(=O)CNC(=O)c1sc2ccccc2c1Cl)C(=O)NC1(C#N)CCCCC1 (stereo not drawn)	none
Fc1cccc(C[n+]2csc3ccccc32)c1	IL-1B inflam inh -118
COc1ccc(C2=NC(CO)(CO)CO2)cc1	none
COc1ccc(CC(=O)NCCc2ccc(S(N)(=O)=O)cc2)cc1	none
CCCCCCCCCCCCCCCCCCN(CCCCCCCCCCCCCCCCCC)c1ccc(/C=C/c2ccc(C=O)cc2)cc1	none (no result: HT1080NT lethal, IL-1B inflam inh, HT1080 IDH1KD tx)
O=C(CCl)N=c1sccn1Cc1ccc(Cl)cc1Cl	HT1080NT lethal 5.8µM, IL-1B inflam inh -97, KB-V1 cytotox 18µM, KB-3-1 tox inconclusive, HT1080 IDH1KD tx 3.3µM
Cc1cccc(C2c3[nH]c4ccccc4c3CCN2C(=O)c2noc3c2CCCC3)n1 (stereo not drawn)	IL-1B inflam inh -54, KB-3-1 tox inconclusive
O=C(Nc1ccccc1-c1nnc(SCc2ccccc2Cl)o1)c1ccccc1	KB-V1 cytotox 14.6µM
CCCOc1ccc(-c2cc(C(F)(F)F)c(C#N)c(SCCC(=O)O)n2)cc1	none (no result: HT1080NT lethal, IL-1B inflam inh, HT1080 IDH1KD tx)
O=S1(=O)N=C(Oc2ccccc2Br)c2ccccc21	none (no result: HT1080NT lethal, IL-1B inflam inh, HT1080 IDH1KD tx)
CC(=NNC1=NCCN1)c1cnn(C2=NCCN2)c1C	none
COc1ccccc1CNC(=O)C/C(C)=N/NC(=O)COc1ccc(C)cc1Br	HT1080NT lethal inconclusive, KB-3-1 tox 23µM
CCOC(=O)c1nc2cc3n(c(C)c-2c1C)C(C)C(C)=C3C (stereo not drawn)	IL-1B inflam inh -62, KB-3-1 tox inconclusive
Cc1cccc(OCCN2C(=O)C(=O)c3cc(C)ccc32)c1	HT1080NT lethal 2.9µM, IL-1B inflam inh inconclusive, KB-V1 cytotox inconclusive, KB-3-1 tox inconclusive, HT1080 IDH1KD tx inconclusive
COc1c(Br)cc(Br)cc1/C=N/NC(=O)c1cccnc1	KB-3-1 tox 16µM, HT1080 IDH1KD tx inconclusive
CCn1c(C)c(C2=CCN(S(=O)(=O)c3ccc(C)cc3)CC2)c2ccccc21	KB-V1 cytotox 16µM, KB-3-1 tox inconclusive
Cc1ccc2cc(CN(CCCO)S(=O)(=O)c3cccc4nsnc34)c(=O)[nH]c2c1C	none
CC(=O)c1ccc(NC(=O)NC2CCCCCCC2)cc1	IL-1B inflam inh -66
Cn1c(=O)oc2cc(S(=O)(=O)NC(CC(=O)O)c3cccc(Br)c3)ccc21 (stereo not drawn)	none (no result: HT1080NT lethal, IL-1B inflam inh, HT1080 IDH1KD tx)
CCOC(=O)N1N=C(CC)CC1(O)C(F)(F)F (stereo not drawn)	KB-V1 cytotox inconclusive
CCOc1ccc(/C=N/OCC(=O)NCc2ccc3c(c2)OCO3)cc1OC	none
